Test results from PubChem BioAssay.
For some assays here: Entries with a potency or affinity are not part of this list. Activity calls are given as the source filed them. Unless noted, the rule behind the calls is not given here.

What was measured:
[1] = antimalarial activity against Dd2 strain (AID 2302;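 active = growth inhibition above 50% at the single 2 µM test dose, taken to imply half-maximal potency below 2 µM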;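 note: 0% = DMSO untreated growth and 100% = chloroquine plus artemisinin killed control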); conditions: P. falciparum Dd2 in RBCs, LDH growth readout, 72 h; at 2 µM; active compounds read high
[2] = human hepatoma cell viability loss – ATP luminescence, cytotoxicity control for P. falciparum antimalarial project, primary screen (AID 2303;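 active = inhibition above 50%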;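 note: 0% = DMSO wells and 100% = digitonin-killed cells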); conditions: HepG2 viability, 24-48 h, at 10 µM, active compounds read high
[3] = target: L-lactate dehydrogenase (Plasmodium falciparum (isolate CDC / Honduras)) (UniProt Q27743); experiment: PfLDH activity inhibition – cell lysate, 3D7 strain, counter-screen for P. falciparum growth inhibition project (AID 2304);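 note: 0% = vehicle and 100% = reference inhibitor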; conditions: P. falciparum 3D7 crude extract, LDH APAD/NBT absorbance; at 2 µM; active compounds read high
Sequence of L-lactate dehydrogenase (Plasmodium falciparum (isolate CDC / Honduras)) (Q27743 whole entry, looked up): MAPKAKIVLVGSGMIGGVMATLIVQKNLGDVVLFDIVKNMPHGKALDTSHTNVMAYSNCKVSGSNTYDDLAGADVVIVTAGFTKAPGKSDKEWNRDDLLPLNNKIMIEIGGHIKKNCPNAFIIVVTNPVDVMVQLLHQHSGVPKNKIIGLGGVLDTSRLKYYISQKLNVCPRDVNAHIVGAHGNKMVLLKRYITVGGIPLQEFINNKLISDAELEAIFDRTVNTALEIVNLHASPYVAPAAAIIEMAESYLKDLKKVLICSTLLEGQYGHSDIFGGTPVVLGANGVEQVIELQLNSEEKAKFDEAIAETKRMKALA

[4] = inhibition of 3D7 malaria parasite growth – strain 3D7 (AID 2306);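 note: 0% = DMSO wells and 100% = chloroquine plus artemisinin control wells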; conditions: P. falciparum 3D7 erythrocytic growth, LDH absorbance, 72 h; at 2 µM; active compounds read high
[5] = target: Calcium-dependent protein kinase 1 (Plasmodium falciparum (isolate 3D7)) (UniProt P62344); experiment: PfCDPK1 kinase inhibitors, biochemical, TCAMS library (AID 1159585; cut-off not given, nearly all actives have IC50 up to about 0.98 µM;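 note: inhibitors leave more ATP so luminescence rises with inhibition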); conditions: recombinant PfCDPK1, Kinase-Glo ATP depletion luminescence
Sequence of Calcium-dependent protein kinase 1 (Plasmodium falciparum (isolate 3D7)) (P62344 whole entry, looked up): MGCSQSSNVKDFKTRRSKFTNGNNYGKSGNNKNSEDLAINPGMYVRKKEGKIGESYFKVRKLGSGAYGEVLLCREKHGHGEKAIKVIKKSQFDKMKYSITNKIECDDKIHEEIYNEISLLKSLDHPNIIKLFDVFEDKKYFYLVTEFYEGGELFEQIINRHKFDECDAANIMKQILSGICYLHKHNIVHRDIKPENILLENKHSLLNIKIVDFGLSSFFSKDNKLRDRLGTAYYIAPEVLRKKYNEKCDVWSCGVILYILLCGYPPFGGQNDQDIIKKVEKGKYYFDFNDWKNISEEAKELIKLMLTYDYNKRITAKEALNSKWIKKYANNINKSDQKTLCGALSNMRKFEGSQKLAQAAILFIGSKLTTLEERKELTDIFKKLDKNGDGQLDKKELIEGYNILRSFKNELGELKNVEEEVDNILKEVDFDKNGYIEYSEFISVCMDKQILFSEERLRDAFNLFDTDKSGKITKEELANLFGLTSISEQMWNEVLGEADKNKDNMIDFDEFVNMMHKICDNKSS

[6] = target: Plasmodium falciparum protein kinase 6 (PK6, PF3D7_1337100) (UniProt Q8IDW1); experiment: PfPK6 kinase inhibitors, biochemical, TCAMS library (AID 1159586); conditions: recombinant PfPK6, Kinase-Glo ATP depletion luminescence
Sequence of Plasmodium falciparum protein kinase 6 (PK6, PF3D7_1337100) (Q8IDW1 1-305): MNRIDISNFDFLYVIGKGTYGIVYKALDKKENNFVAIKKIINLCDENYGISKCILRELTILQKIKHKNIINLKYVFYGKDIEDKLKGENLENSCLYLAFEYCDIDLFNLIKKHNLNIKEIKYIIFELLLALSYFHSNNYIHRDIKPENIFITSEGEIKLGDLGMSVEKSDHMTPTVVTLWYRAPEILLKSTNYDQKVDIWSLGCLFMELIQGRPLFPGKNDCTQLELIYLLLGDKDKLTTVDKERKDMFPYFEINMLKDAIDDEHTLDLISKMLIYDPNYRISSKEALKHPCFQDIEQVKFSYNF

[7] = target: Protein kinase 7 (PK7), Plasmodium falciparum 3D7 (PF3D7_0213400) (UniProt Q7YTF7); experiment: inhibition of Plasmodium PK7 catalytic activity – biochemical, TCAMS antimalarial set, Kinase-Glo luminescence (AID 1159587); conditions: recombinant PfPK7, Kinase-Glo ATP depletion luminescence
Sequence of Protein kinase 7 (PK7), Plasmodium falciparum 3D7 (PF3D7_0213400) (Q7YTF7 1-343): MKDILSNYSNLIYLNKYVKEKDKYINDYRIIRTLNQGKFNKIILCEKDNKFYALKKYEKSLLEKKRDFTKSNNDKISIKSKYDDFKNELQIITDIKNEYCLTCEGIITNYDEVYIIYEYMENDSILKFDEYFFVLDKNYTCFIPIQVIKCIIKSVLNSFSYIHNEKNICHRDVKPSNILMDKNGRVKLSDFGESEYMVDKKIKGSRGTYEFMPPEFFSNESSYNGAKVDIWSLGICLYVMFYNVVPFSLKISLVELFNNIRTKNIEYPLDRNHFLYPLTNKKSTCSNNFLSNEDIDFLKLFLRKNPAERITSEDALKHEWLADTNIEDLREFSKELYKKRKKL

[8] = target: Calcium-dependent protein kinase 4 (Plasmodium falciparum (isolate 3D7)) (UniProt Q8IBS5); experiment: PfCDPK4 kinase inhibitors, biochemical, TCAMS library (AID 1159588; cut-off not given, nearly all actives have IC50 up to about 0.91 µM); conditions: recombinant PfCDPK4, Kinase-Glo ATP depletion luminescence
Sequence of Calcium-dependent protein kinase 4 (Plasmodium falciparum (isolate 3D7)) (Q8IBS5 whole entry, looked up): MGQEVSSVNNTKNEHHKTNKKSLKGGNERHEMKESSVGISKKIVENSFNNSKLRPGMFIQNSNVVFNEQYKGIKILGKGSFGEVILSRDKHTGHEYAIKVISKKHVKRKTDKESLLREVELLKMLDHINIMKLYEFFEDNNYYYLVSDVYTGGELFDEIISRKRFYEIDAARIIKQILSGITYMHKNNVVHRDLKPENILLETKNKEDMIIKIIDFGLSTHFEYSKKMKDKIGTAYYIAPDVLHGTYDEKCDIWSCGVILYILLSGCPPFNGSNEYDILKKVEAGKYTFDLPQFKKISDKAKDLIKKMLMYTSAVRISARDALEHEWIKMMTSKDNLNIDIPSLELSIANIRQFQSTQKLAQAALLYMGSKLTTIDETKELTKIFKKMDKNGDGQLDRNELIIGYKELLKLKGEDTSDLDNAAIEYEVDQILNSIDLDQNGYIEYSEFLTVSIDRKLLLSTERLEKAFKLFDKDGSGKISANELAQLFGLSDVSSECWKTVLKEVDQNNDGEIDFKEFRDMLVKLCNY

Cc1cccc2[nH]c(-c3ccc(-c4cccc(CNCCc5ccncc5)c4)cc3)nc12
inactive: inhibition [2] 28% | inhibition [3] 2% | outcome [5] | outcome [6] | outcome [7] | outcome [8]
active: growth inhibition [1] 95% | growth inhibition [4] 101%

CCCc1cc(Cc2cnc(N)nc2N)cc(CCC)c1OCCCCCC(=O)OCC
active: growth inhibition [4] 95%
inactive: growth inhibition [1] -3% | inhibition [2] 12% | inhibition [3] -1% | outcome [5] | outcome [6] | outcome [7] | outcome [8]

O=C(Nc1ccc(Br)cc1)Nc1ccc(Cn2ncc(N3CCCNCC3)c(Cl)c2=O)cc1
inactive: growth inhibition [1] 15% | inhibition [2] -7% | inhibition [3] -1% | outcome [5] | outcome [6] | outcome [7] | outcome [8]
active: growth inhibition [4] 87%

CC(=O)c1ccc(-c2cccc3c(CC(=O)Nc4ccc5nccc(N6CCN(C)CC6)c5c4)cccc23)cc1
active: growth inhibition [1] 96% | growth inhibition [4] 101%
inactive: inhibition [2] 3% | inhibition [3] -11% | outcome [5] | outcome [6] | outcome [7] | outcome [8]

COc1ccc2nccc([C@@H](O)CN3CCC(NC(=O)/C=C/c4cc(F)cc(NC(C)=O)c4)CC3)c2c1
active: growth inhibition [4] 97%
inactive: growth inhibition [1] 49% | inhibition [2] 7% | inhibition [3] 5% | outcome [5] | outcome [6] | outcome [7] | outcome [8]

Cc1cc(N[C@@H](Cc2ccccc2)C(=O)NCCOc2ccccc2)nc(NCCc2ccccn2)n1
active: growth inhibition [4] 92%
inactive: growth inhibition [1] 42% | inhibition [2] 12% | inhibition [3] -2% | outcome [5] | outcome [6] | outcome [7] | outcome [8]

COc1cc(CN2CCC(CO)(Cc3cccc(C(F)(F)F)c3)CC2)c(Cl)cc1O
active: growth inhibition [1] 64% | growth inhibition [4] 99%
inactive: inhibition [2] 12% | inhibition [3] 6% | outcome [5] | outcome [6] | outcome [7] | outcome [8]

Cc1[nH]cnc1CSCCNC(=NCCCCCCCCN=C(NC#N)NCCSCc1nc[nH]c1C)NC#N
inactive: growth inhibition [1] 48% | inhibition [2] 1% | inhibition [3] 0% | outcome [5] | outcome [6] | outcome [7] | outcome [8]
active: growth inhibition [4] 81%

Cc1cccc(CNc2nc(C)cc(NCCC(=O)Nc3ccccc3)n2)c1
active: growth inhibition [1] 54% | growth inhibition [4] 101%
inactive: inhibition [2] 15% | inhibition [3] -3% | outcome [5] | outcome [6] | outcome [7] | outcome [8]

COc1ccc2nccc([C@@H](O)CN3CCC(NCc4ccc5c(n4)NCCC5)CC3)c2c1
active: growth inhibition [4] 101%
inactive: growth inhibition [1] 39% | inhibition [2] 21% | inhibition [3] -3% | outcome [5] | outcome [6] | outcome [7] | outcome [8]

COC(=O)c1cccc(NC(=O)NC2CCN(c3ccnc(Nc4ccc(F)cc4)n3)C2)c1 (stereo not given)
inactive: inhibition [2] 5% | inhibition [3] 3% | outcome [5] | outcome [6] | outcome [7] | outcome [8]
active: growth inhibition [1] 83% | growth inhibition [4] 100%

COc1ccc2c(NN=Cc3ccc([N+](=O)[O-])cc3)ccnc2c1
inactive: inhibition [2] -1% | inhibition [3] -1% | outcome [5] | outcome [6] | outcome [7] | outcome [8]
active: growth inhibition [1] 98% | growth inhibition [4] 100%

Cc1cc(NCCCOc2ccc(Cl)cc2)nc(NCc2ccccc2)n1
inactive: growth inhibition [1] 20% | inhibition [2] 45% | inhibition [3] 0% | outcome [5] | outcome [6] | outcome [7] | outcome [8]
active: growth inhibition [4] 95%

NCc1ccc(CNCc2cccc(-c3cccc(-c4nc5ccccc5[nH]4)c3)c2)cc1
inactive: growth inhibition [1] 11% | inhibition [2] 7% | inhibition [3] -7% | outcome [5] | outcome [6] | outcome [7] | outcome [8]
active: growth inhibition [4] 101%

COc1cc(C(=O)NC2CCN(Cc3ccccc3)CC2)ccc1-c1cc2cc(Cl)c(Cl)cc2[nH]1
active: growth inhibition [1] 101% | growth inhibition [4] 102%
inactive: inhibition [2] 33% | inhibition [3] 5% | outcome [5] | outcome [6] | outcome [7] | outcome [8]

Oc1c(C(Nc2nc3ccccc3s2)c2ccc(OC(F)F)cc2)ccc2cccnc12 (stereo not given)
inactive: inhibition [3] 4% | outcome [5] | outcome [6] | outcome [7] | outcome [8]
active: growth inhibition [1] 85% | inhibition [2] 62% | growth inhibition [4] 92%

O=c1ccc2ccc(F)cc2n1CCN1CCC(NCc2ccc(-c3ccccn3)s2)CC1
active: growth inhibition [4] 98%
inactive: growth inhibition [1] 30% | inhibition [2] -12% | inhibition [3] -1% | outcome [5] | outcome [6] | outcome [7] | outcome [8]

CC(C)N1CCCN(C(=O)C2CCN(c3ccc(C(=O)N4CCCC4)cn3)CC2)CC1
inactive: growth inhibition [1] 12% | inhibition [2] 41% | inhibition [3] 1% | outcome [5] | outcome [6] | outcome [7] | outcome [8]
active: growth inhibition [4] 86%

CN1CCN(c2ccnc3ccc(NC(=O)Nc4cccc(C#N)c4)cc23)CC1
inactive: inhibition [2] 11% | inhibition [3] -1% | outcome [5] | outcome [6] | outcome [7] | outcome [8]
active: growth inhibition [1] 96% | growth inhibition [4] 99%

Cc1cc(NC(=O)Nc2cccc(N(C)C)c2)c2ccccc2n1
inactive: inhibition [2] 0% | inhibition [3] 4% | outcome [5] | outcome [6] | outcome [7] | outcome [8]
active: growth inhibition [1] 95% | growth inhibition [4] 97%

CC(C)Cc1c(O)nc(SCCN2CCOCC2)[nH]c1=O
inactive: growth inhibition [1] -5% | inhibition [2] 19% | inhibition [3] 1% | outcome [5] | outcome [6] | outcome [7] | outcome [8]
active: growth inhibition [4] 88%

CCn1c(-c2nc(-c3ccc4c(c3)OCO4)cnc2N)nc2cnccc21
inactive: inhibition [3] -7% | outcome [5] | outcome [6] | outcome [7] | outcome [8]
active: growth inhibition [1] 98% | inhibition [2] 94% | growth inhibition [4] 100%

Fc1cccc(COc2ccc(Nc3ncnc4sc(C#Cc5ncc[nH]5)cc34)cc2Cl)c1
active: growth inhibition [1] 95% | inhibition [2] 55% | growth inhibition [4] 100%
inactive: inhibition [3] -3% | outcome [5] | outcome [6] | outcome [7] | outcome [8]

CC(C)(C)OC(=O)NCc1ccc(Nc2nnc(-c3ccc(OCC(=O)NCc4cc(C(F)(F)F)cc(C(F)(F)F)c4)c([N+](=O)[O-])c3)o2)cc1
active: growth inhibition [1] 92% | growth inhibition [4] 97%
inactive: inhibition [2] 24% | inhibition [3] -1% | outcome [5] | outcome [6] | outcome [7] | outcome [8]

CCc1cn2c3c(cc(C(=O)N[C@@H](Cc4ccccc4)[C@H](O)CNCc4cccc(C)c4)cc13)N(C)S(=O)(=O)CC2
inactive: inhibition [2] 5% | inhibition [3] 5% | outcome [5] | outcome [6] | outcome [7] | outcome [8]
active: growth inhibition [1] 98% | growth inhibition [4] 96%

CCCC(=O)c1cnc2cc(O)ccc2c1Nc1ccccc1C
active: growth inhibition [1] 93% | growth inhibition [4] 99%
inactive: inhibition [2] 14% | inhibition [3] -8% | outcome [5] | outcome [6] | outcome [7] | outcome [8]

COc1cc(COc2c(C)nc(N)nc2N)cc(OC)c1OC
inactive: growth inhibition [1] -5% | inhibition [2] 7% | inhibition [3] -9% | outcome [5] | outcome [6] | outcome [7] | outcome [8]
active: growth inhibition [4] 100%

CCCN1CCN(CCCNc2c3ccccc3nc3ccccc23)CC1
inactive: growth inhibition [1] -1% | inhibition [2] 36% | inhibition [3] -7% | outcome [5] | outcome [6] | outcome [7] | outcome [8]
active: growth inhibition [4] 99%

Oc1c(C(Nc2ccccn2)c2ccco2)cc(Cl)c2cccnc12 (stereo not given)
inactive: inhibition [2] 41% | inhibition [3] 1% | outcome [5] | outcome [6] | outcome [7] | outcome [8]
active: growth inhibition [1] 65% | growth inhibition [4] 87%

COC(=O)c1c(C#N)c(OC)cc(O)c1CSC[C@@H](CN1CCCCC1)Nc1nc(-c2ccc([N+](=O)[O-])cc2)cs1
active: growth inhibition [1] 77% | growth inhibition [4] 101%
inactive: inhibition [2] 8% | inhibition [3] -3% | outcome [5] | outcome [6] | outcome [7] | outcome [8]

NC(=NCc1ccc(O)cc1)Nc1nc(-c2ccc(OCCCn3ccnc3)cc2)cs1
inactive: inhibition [2] 13% | inhibition [3] 2% | outcome [5] | outcome [6] | outcome [7] | outcome [8]
active: growth inhibition [1] 89% | growth inhibition [4] 102%

Cc1ccc(Cl)c2sc(N3CCN(C(=O)c4ccc([N+](=O)[O-])o4)CC3)nc12
inactive: inhibition [2] 21% | inhibition [3] -5% | outcome [5] | outcome [6] | outcome [7] | outcome [8]
active: growth inhibition [1] 94% | growth inhibition [4] 97%

CC(Nc1ncc(-c2ccsc2)c(-c2nccs2)n1)c1ccc2c(c1)OCCO2 (stereo not given)
active: growth inhibition [1] 66% | growth inhibition [4] 81%
inactive: inhibition [2] 14% | inhibition [3] 2% | outcome [5] | outcome [6] | outcome [7] | outcome [8]

COc1ccc(-n2nc(C)c3c2NC(=O)CC3c2ccccc2OCc2ccc(F)cc2)cc1 (stereo not given)
inactive: inhibition [3] 7% | outcome [5] | outcome [6] | outcome [7] | outcome [8]
active: growth inhibition [1] 65% | inhibition [2] 53% | growth inhibition [4] 93%

O=[N+]([O-])c1ccc2ncnc(Nc3ccc(F)c(Cl)c3)c2c1
inactive: inhibition [2] -1% | inhibition [3] 0% | outcome [5] | outcome [6] | outcome [7] | outcome [8]
active: growth inhibition [1] 65% | growth inhibition [4] 100%

Clc1ccc(OCCC2CCN(CCCCCCN3CCCCC3)CC2)cc1Cl
inactive: growth inhibition [1] 36% | inhibition [3] 9% | outcome [5] | outcome [6] | outcome [7] | outcome [8]
active: inhibition [2] 86% | growth inhibition [4] 97%

CC(C)c1ccc(S(=O)(=O)Nc2cccc(CCN3CCC(N4CCCCC4)CC3)c2)cc1
active: growth inhibition [4] 101%
inactive: growth inhibition [1] 35% | inhibition [2] 37% | inhibition [3] 6% | outcome [5] | outcome [6] | outcome [7] | outcome [8]

O=C(Nc1cc(Cl)ccc1-n1cncn1)C1(c2ccccc2)CC1
inactive: inhibition [2] 3% | inhibition [3] -2% | outcome [5] | outcome [6] | outcome [7] | outcome [8]
active: growth inhibition [1] 91% | growth inhibition [4] 98%

Cn1nccc1C(=O)NCCNCc1cccc(-c2ccc(-c3nc4ccc(C(F)(F)F)cc4[nH]3)cc2)c1
inactive: inhibition [3] -1% | outcome [5] | outcome [6] | outcome [7] | outcome [8]
active: growth inhibition [1] 98% | inhibition [2] 51% | growth inhibition [4] 102%

CCCNC(=O)C1CCN(C(c2ccc(Cl)cc2)c2ccc(Cl)cc2)CC1
inactive: inhibition [2] 7% | inhibition [3] 4% | outcome [5] | outcome [6] | outcome [7] | outcome [8]
active: growth inhibition [1] 96% | growth inhibition [4] 98%
